The record followed here is PubChem BioAssay (NCI).

About 79,000 compounds went through this panel and 15% of them were active in at least one assay; those are over-represented in the sample as a whole. Values without a mark were called inactive. Activity calls are given as the source filed them. Rule as the data show it: active = growth inhibition above about 70%; inactive = the rest.

The nature of assay [1]: NCI Yeast Anticancer Drug Screen. Data for the rad50 strain (AID 155).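 Also: 0% = growth of vehicle-only cultures of the same strain.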 Particulars: S. cerevisiae rad50 strain growth inhibition; at 50.0 µM; active compounds read high. An outline of the steps: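 Growth of the mutant yeast was measured after compound exposure and referenced to vehicle-treated cultures.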
Assay [2] in a line: NCI Yeast Anticancer Drug Screen. Data for the mec2-1 strain (AID 157). Particulars: S. cerevisiae mec2-1 strain, at 50.0 µM, active compounds read high. In outline: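 mec2-1 yeast strain, carrying an alteration in DNA damage repair or cell cycle control, was exposed to compounds; growth inhibition was measured relative to vehicle-treated controls.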
Assay [3] in a line: NCI Yeast Anticancer Drug Screen. Data for the sgs1 mgt1 strain (AID 161).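 Also: 0% = growth of cultures given vehicle only.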 Particulars: S. cerevisiae sgs1 mgt1 strain, at 50.0 µM, active compounds read high. An outline of the steps:
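Yeast cells carrying a defined DNA-repair defect were exposed to test compounds. Growth inhibition was measured relative to vehicle-treated controls.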

Assay [4] is described as follows: NCI Yeast Anticancer Drug Screen. Data for the cln2 rad14 strain (AID 165).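 Also: 0% = growth equal to vehicle treated cultures.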 Particulars: S. cerevisiae cln2 rad14 strain, at 50.0 µM, active compounds read high. An outline of the steps:
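Yeast carrying cln2 and rad14 alterations (cell cycle control and DNA damage repair) were exposed to compounds. Growth inhibition was measured against vehicle-treated controls.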

Assay [5] can be described thus: NCI Yeast Anticancer Drug Screen. Data for the bub3 strain (AID 167). Particulars: S. cerevisiae bub3 mutant strain, at 50.0 µM, active compounds read high. In outline: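 Whole-cell yeast assay. The mutant strain was incubated with compounds, and growth inhibition was determined by comparison with vehicle-treated cells.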
A short description of assay [6]: NCI Yeast Anticancer Drug Screen. Data for the mlh1 rad18 strain (AID 175). Particulars: S. cerevisiae mlh1 rad18 strain growth inhibition; at 50.0 µM; active compounds read high. In outline:
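Growth inhibition of the yeast strain was measured after compound exposure and expressed relative to vehicle-treated controls. The strain carries defined defects in DNA damage repair.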

As to `COC(C)C(NC(=O)C1CCCN1C)C1OC(SCCOC(=O)c2ccccc2O)C(O)C(O)C1O` (stereo unspecified), the growth inhibition in assay [1] is 8.3%; in assay [2] it was 6.3%; in assay [3] it was -13.6%; in assay [4] it was 13.4%; in assay [5], 3.45%; in assay [6], 31.6%.
With `CCc1cccc(C(C)CC)c1NC(=O)CC1C(=O)Nc2ccccc2S1=O` (stereo unspecified), the growth inhibition in assay [1] was 15.2%; in assay [2], 0.65%; in assay [3], 7.2%; in assay [4] it was 18.1%; in assay [5], 32.5%; in assay [6], 15.2%.
As to `Cc1ccc(S(=O)(=O)n2cncc2CO)cc1`, the growth inhibition was -33.7% in assay [1]; -26.8% in assay [2]; -15.1% in assay [3]; 7.55% in assay [4]; 4.05% in assay [5]; -10.7% in assay [6].
`CCOC(=O)C1C(=S)NC(=O)C1C#N` (stereo unspecified): the growth inhibition in assay [1] is 0.3%; in assay [2], -0.05%; in assay [3], 1.35%; in assay [4] it was 0.75%; in assay [5], 11.3%; in assay [6], -4.7%.
On to `N#CC1(C(N)=O)OC1c1ccccc1Cl` (stereo unspecified), for which the growth inhibition is -3.1% in assay [1]; -18.1% in assay [2]; 1.3% in assay [3]; -37.3% in assay [4]; -7.1% in assay [5]; -16.9% in assay [6].
For `ClCc1c(-c2ccccc2)nn(-c2ccccc2)c1CCl`, the growth inhibition in assay [1] is 8.65%; in assay [2], 14.2%; in assay [3], 38.5%; in assay [4], 6.05%; in assay [5] it was 57.5%; in assay [6], 37%.
With `COc1ccccc1C/C(=N/O)c1ccccc1OC`, the growth inhibition in assay [1] is 3.65%; in assay [2] it was -2.8%; in assay [3], 14.1%; in assay [4] it was 15.6%; in assay [5], -3.8%; in assay [6], 4.35%.
Take `O=C(c1ccccc1)c1nc2c(Cl)ccc(Cl)c2cc1C(Br)Br`: the growth inhibition in assay [1] is 37.1%; in assay [2] it was 20.8%; in assay [3], 44%; in assay [4], 45.2%; in assay [5], 38.1%; in assay [6], 44.1%.
Consider `Cc1cc(O)c2c(c1)C[C@@H](O)C1=C2C(=O)c2c(O)ccc(OC3CC(O)C(OC4CC(OC5CCC(OC6CC(O)C(OC7CC(OC8CCC(O)C(C)O8)C(O)C(C)O7)C(C)O6)C(C)O5)C(O)C(C)O4)C(C)O3)c2C1=O` (stereo partly specified), for which the growth inhibition in assay [1] is 88.5% (active); in assay [2], 90.6% (active); in assay [3], 90.1% (active); in assay [4], 84.8% (active); in assay [5], 86.6% (active); in assay [6] it was 88.5% (active).
Take `OCCN1OCCCC1c1ccccc1` (stereo unspecified): the growth inhibition in assay [1] was -0.75%; in assay [2], -14.3%; in assay [3], 1.2%; in assay [4], -28.1%; in assay [5] it was -31.2%; in assay [6], 0.1%.
As for `CCC(CC)NCCCNc1cc(OC)cc2cccnc12`, the growth inhibition was 20.8% in assay [1]; 33.6% in assay [2]; 53.8% in assay [3]; 4.65% in assay [4]; 30.9% in assay [5]; 48.6% in assay [6].
As for `N#Cc1c(-c2ccc(Cl)cc2)cn2c1[nH]c(=O)c1c3c(sc12)CCCC3`, the growth inhibition in assay [1] was 13.2%; in assay [2] it was 10.2%; in assay [3], 0.15%; in assay [4] it was -6.8%; in assay [5], -4.25%; in assay [6] it was 1.35%.
As to `CCOC(=O)C(=CC(C)(C)C)C(=O)OCC`, the growth inhibition was 3.9% in assay [1]; 19.1% in assay [2]; 2.8% in assay [3]; 14.8% in assay [4]; 21.1% in assay [5]; 10% in assay [6].
Turning to `NC(=O)c1ccc[n+](-c2ccc([N+](=O)[O-])cc2[N+](=O)[O-])c1`, the growth inhibition in assay [1] is 79.3% (active); in assay [2] it was 54.6%; in assay [3], 80.2% (active); in assay [4], 39.8%; in assay [5], 17.3%; in assay [6], 63.4%.
For the compound `CC(=O)NC(Cc1ccc(O)cc1)C(=O)O` (stereo unspecified), the growth inhibition in assay [1] is 10.8%; in assay [2] it was 5.25%; in assay [3], -3.4%; in assay [4], -19.4%; in assay [5], -9.05%; in assay [6], -3.45%.
Consider `N#Cc1nc(-c2ccccc2)c(-c2ccccc2)nc1C#N`, for which the growth inhibition in assay [1] was 3.15%; in assay [2] it was 9.8%; in assay [3] it was 0.6%; in assay [4], -7.05%; in assay [5], 13.9%; in assay [6], -0.6%.
Take `COc1ccc(C=O)c(Br)c1O`: the growth inhibition in assay [1] is -0.65%; in assay [2] it was -6.85%; in assay [3] it was -14.2%; in assay [4], 22.4%; in assay [5] it was -12.3%; in assay [6], -16.9%.
For `CC1=CC(=O)C2=C(C)CCC3C(C)C(=O)OC3C12` (stereo unspecified), the growth inhibition was -4.2% in assay [1]; -9.85% in assay [2]; -6.75% in assay [3]; 10.8% in assay [4]; -3.55% in assay [5]; -60.7% in assay [6].
Take `CCc1c(O)cc(=O)oc1-c1ccc(OC)c(OC)c1`: the growth inhibition in assay [1] is 21%; in assay [2], -16.2%; in assay [3] it was 2.15%; in assay [4] it was 6.05%; in assay [5] it was -6.9%; in assay [6], -26.6%.
Turning to `O=[N+]([O-])c1ccc2c(c1)Sc1ccccc1N2`, the growth inhibition in assay [1] was -16.8%; in assay [2], -14.4%; in assay [3] it was -26.7%; in assay [4], -21.8%; in assay [5], -25.2%; in assay [6] it was -22.6%.
As to `COC(=O)c1c(C(=O)c2ccccc2)nnn1-c1cccc(C(F)(F)F)c1`, the growth inhibition is -14.1% in assay [1]; -32.7% in assay [2]; -19% in assay [3]; -3.85% in assay [4]; -28.7% in assay [5]; 0.35% in assay [6].
